Laboratory results as given in article PMC5540273 (PLoS ONE, 2017).

Each compound was assayed on FLT3.
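Further: kd values determined as follow-up on hits from a single-replicate KINOMEscan panel screen.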

| Structure (SMILES) | Kd [nM] |
| --- | --- |
| Cn1ccc2ncnc(Oc3ccc(NC(=O)Nc4ccccc4)cc3)c21 | 33 |
| O=C(Nc1n[nH]c2nc(-c3nccs3)c(Br)cc12)C1CC1 [SB-742251] | 190 |
| Cc1ccc(NC(=O)Nc2cc(C(C)(C)C)nn2-c2ccccc2)cc1 [GSK1014915] | 26 |

These compounds were tested on GAK.

| Structure (SMILES) | Kd [nM] |
| --- | --- |
| Fc1cc(Cl)ccc1Nc1ccnc2cc(I)ccc12 [GW551191] | 340 |
| CSc1nn2c(=O)cc(N3CCOCC3)nc2n1Cc1cccc(C(F)(F)F)c1C [GSK2363608] | > 10000 |
| Cc1ccc(-c2cc(-c3c[nH]nc3-c3ccccn3)ccn2)cc1 [GW684088] | 110 |

What follows are compounds tested on GSK3A.

| Structure (SMILES) | Kd [nM] |
| --- | --- |
| Cc1nnc(-c2ccc3occ(-c4ccc(S(C)=O)cc4)c3c2)[nH]1 (stereo not drawn) | 190 |
| O=C(Nc1n[nH]c2nc(-c3nccs3)c(Br)cc12)C1CCCC1 [SB-742609] | 61 |
| O=C(Nc1n[nH]c2nc(-c3nccs3)c(Br)cc12)C1CC1 [SB-742251] | 290 |
